The whole screen tested about 320,000 compounds, of which about 2,100 (0.66%) were called active. Another 53% or so got no clear call; they are omitted. The sample holds actives, similar compounds and a random draw of the others, so the mix is not that of the screen. Calls follow the shape of the dose curve; as a rule, active = well fitted inhibition curve with a large enough effect in the signal ratio, with a control signal flat (not every such curve was filed as active); inconclusive = small, poorly fitted or top-dose-only effect, or effect the other way, or a change in a side signal; inactive = flat fitted curve, though single readings scatter; the % refers to the signal ratio.
Potency is read from the fitted curve at half-maximal effect.

The experiment in a line: qHTS Assay for Lipid Storage Modulators in Drosophila S3 Cells.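 As to cell number change: cells counted by Cell Tracker Red CMTPX staining in the red channel.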 As to lipid storage change, negative = inhibition: % is scaled to controls: 0 for no effect and ±100 for the full control effect. To be noted: BODIPY lipid droplet fluorescence, 18-24 h, cells fed with added oleic acid; cell number change: measured here: cell count max response; series mostly up to 46.1 µM. The procedure, abridged:
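Drosophila S3 cells got compounds at several concentrations plus oleic acid (400 uM solution). Laser-scanning cytometry with 488 nm excitation read lipid droplets at 500-530 nm and cells at 575-640 nm. Percent activity was relative to 20 uM Triacsin C.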
Turning to `CCc1nn(CCCC(=O)NCc2ccccc2C)c(=O)c2cc3occc3n12`, the Potency result is “inactive” and the cell number change was -19.5%. Consider `NC(=O)C1CCCN(Cc2ccc(Cl)cc2)C1` (stereo not given), for which the Potency is 29.1 µM (active) and the cell number change turned out to be -11.1%. `CC(=O)Nc1cccc(C(=O)NCCc2ccco2)c1`: the Potency entry is “inactive” and the cell number change amounted to 7.92%. Taken in the same sequence, the figures for `N=c1n(CCN2CCCCC2)c2ccccc2n1CC(O)c1ccco1` (stereo not given) were “inactive” and 15.8%. Turning to `CN(C)C(=O)N1CCN(C(=O)N2CCOCC2)CC1`, the Potency entry was “inactive” and the cell number change was 3.54%. Take `COCC(=O)Nc1ccc(OCc2ccccc2)cc1`: the Potency entry is “inactive” and the cell number change is 4%.

Turning to `O=C(Cc1ccc(Cl)c(Cl)c1)Nc1ccc(S(=O)(=O)Nc2ncccn2)cc1`, the Potency result is “inactive” and the cell number change was found to be 8.75%. Turning to `O=C(COC(=O)CCN=C1NS(=O)(=O)c2ccccc21)NNC(=O)c1ccccc1`, the cell number change stood at -17.2% and the lipid storage change, negative = inhibition was -1.99% [at 0.0737 µM] (inactive). For `O=C(C1CCN(Cc2cccs2)CC1)N1CCN(Cc2ccc3c(c2)OCO3)CC1`, the Potency entry is “inactive” and the cell number change was found to be 20.4%. For the compound `CCN(C(=O)COC(=O)/C=C/c1ccc(OC(F)F)c(OC)c1)C1CCS(=O)(=O)C1` (stereo not given), the Potency result is “inactive” and the cell number change is 4.02%. Consider `CCNC(=S)N1CCN=C1Nc1nc(C)cc(C)n1`, for which the Potency result is “inactive” and the cell number change is 8.32%. In the case of `Cc1nnc(NC(=O)CSc2ccc(-c3ccco3)nn2)s1`, the Potency result is “inactive” and the cell number change turned out to be 17.1%.

As for `Cc1cc(C)c(S(=O)(=O)Nc2nnc(C)s2)c(C)c1`, the Potency entry is “inactive” and the cell number change turned out to be -0.995%. Consider `O=C(Cn1nnc2ccccc21)c1ccc([N+](=O)[O-])cc1`, for which the Potency result was “inactive” and the cell number change is 9.12%.

Consider `CCOC(=O)C1CCN(CCC(=O)Nc2ccc(Br)c(C)c2)CC1`, for which the Potency entry is “inactive” and the cell number change stood at 0.794%. Regarding `CCCCNC(=O)C1CCCN1C(=O)NC1CCCCC1` (stereo not given), the Potency result is “inactive” and the cell number change was found to be 9.73%.

With `CCCS(=O)(=O)Nc1cccc(-c2ccc3nnc(C)n3n2)c1`, the Potency entry is “inactive” and the cell number change is 7.15%. For the compound `COc1cccc(NC(=O)C(=O)NCCC2CCCCN2S(=O)(=O)c2ccccc2)c1` (stereo not given), the Potency is 9.2 µM (active) and the cell number change was -3.85%. With `COc1ccc(NC(=O)CSCC(=O)N=c2sccn2C)cc1`, the Potency entry was “inactive” and the cell number change came out at 23.3%. Taken in the same sequence, the figures for `COc1ccc(-n2nc([N+](=O)[O-])c(=NCCc3ccc(C)cc3)n2O)cc1` were “inactive” and -0.674%. As to `Cc1cc(C)n2nc(C(=O)OCC(=O)Nc3ccc(F)cc3F)nc2n1`, the Potency entry was “inactive” and the cell number change was 11.7%. For `CCOC(=O)c1sc2nc(CSc3nc4ccccc4n3CC)[nH]c(=O)c2c1C`, the Potency entry was “inactive” and the cell number change was -16.4%.

For the compound `O=C(CCCCCNC(=O)N1CCn2c1nc1ccccc12)N[C@@H](C(=O)O)c1ccccc1`, the Potency entry is “inactive” and the cell number change is -11.9%. On to `CC(=O)N(C)c1nc(N)n(-c2ccccc2)n1`, for which the Potency entry is “inactive” and the cell number change was 17.4%. In the same order, the values of `CCOc1ccccc1NC(=O)C1CCCN(S(=O)(=O)c2cccc3nsnc23)C1` (stereo not given) are “inactive” and -15.5%. `COC(=O)c1ccccc1NC(=O)c1nc(S(=O)(=O)Cc2ccccc2)ncc1Cl`: the Potency result was “inactive” and the cell number change came to -21.2%.

With `O=C(Nc1ccc(S(=O)(=O)N2CCOCC2)cc1)c1cccc(Br)c1`, the Potency entry is “inactive” and the cell number change is -4.91%. For `COCc1ccc(C(=O)N(C)C2CCCN(Cc3ccccc3F)C2)o1` (stereo not given), the Potency entry is “inactive” and the cell number change came to -1.36%.

`CC(C)(C)C(=O)N1CCN(c2ccc(NC(=O)c3ccc4c(c3)OCCO4)cc2)CC1`: the Potency is 16.4 µM (active) and the cell number change is -3.48%. As to `O=C1c2ccccc2C(=O)C1c1ccccc1`, the Potency result was “inactive” and the cell number change turned out to be 3.81%.

Regarding `COc1ccccc1CNS(=O)(=O)c1c(C)[nH]c(C)c1C(=O)N1CCCC1`, the Potency entry was “inactive”.

`CC1CCC(NCCNC(=O)c2ccco2)CC1` (stereo not given): the Potency is 0.82 µM (active) and the cell number change was 15.3%. On to `CC1CCN(CCCCOc2ccccc2F)CC1`, for which the Potency result is “inactive” and the cell number change was 12.3%. In the same order, the values of `COc1ccc(CN2CCC(C)CC2)cc1OCc1ccccc1` are “inactive” and 4.43%. Turning to `Cc1ccc(/C=C/S(=O)(=O)NCCC(=O)NCc2ccc(F)cc2)cc1`, the Potency was 13 µM (active) and the cell number change was -6.87%.

Consider `CC(=O)c1ccc(NC(=O)CSc2ccc3nnc(-c4cccnc4)n3n2)cc1`, for which the Potency result is “inactive” and the cell number change is 1.01%.

For `COc1cccc(C(=O)Nc2cccc(-c3ccccc3)c2)c1`, the Potency is 1.46 µM (active) and the cell number change was 5.29%.

For `COc1cc(CC(=O)NCc2ccco2)cc(OC)c1OC`, the Potency result was “inactive”. `CC(C)OP(=O)(OC(C)C)C(Nc1ccccc1)c1ccc2c(c1)OCO2` (stereo not given): the Potency entry is “inactive” and the cell number change was -17%. `CCOC(=O)N=S(N)(=O)c1ccccc1` (stereo not given): the Potency was 14.6 µM (active) and the cell number change is -1.15%. As for `O=c1cc2c(n[nH]1)CCCC2`, the Potency was 0.58 µM (active) and the cell number change is -2.03%.

Consider `Cn1c(CNC(=O)c2ccc3c(c2)OCO3)nnc1SCC(=O)Nc1ccccc1F`, for which the Potency result was “inactive” and the cell number change came out at 3.42%. On to `OCCC1CN(Cc2cnc(-c3ccccc3)s2)CCN1Cc1ccccc1` (stereo not given), for which the Potency result is “inactive” and the cell number change is -2.24%. With `O=C1c2cccc3cccc(c23)C(=O)N1c1cccnc1`, the Potency entry is “inactive” and the cell number change was -10.8%. As for `CCN1C(=O)[C@H]2[C@@H](c3ccc(SC4CCCCC4)cc3)N[C@@](CC(C)C)(C(=O)OC)[C@H]2C1=O`, the Potency is 8.2 µM (active). Regarding `COc1cccc(/C=N/n2nnnc2N)c1O`, the Potency result was “inactive” and the cell number change turned out to be 2.87%. For the compound `N#C/C(=C\c1cccs1)C(=O)Nc1ccccn1`, the Potency result was “inactive” and the cell number change was 9.59%. Turning to `COC(=O)c1c(NC(=O)CN2CCN(C(=O)c3ccco3)CC2)c2c(C)cccc2n1C`, the Potency entry is “inactive” and the cell number change was -8.93%. Regarding `CCn1cc([N+](=O)[O-])c(C(=O)Nc2nc(-c3ccc(C)c(C)c3)c(C)s2)n1`, the Potency result is “inactive” and the cell number change was -14.3%.

The values above are taken from PubChem BioAssay AID2685 (National Center for Advancing Translational Sciences (NCATS), 2010).
